# In PMC11006913:
# Residue numbers refer to the chain shown, from its start.
# Columns and labels:
# Experiment in all cases: PBM; 200 nM protein, PBS
# Conditions in all cases: dsDNA, one strand shown
# HOXC10 [1] = target: HOXC10 (Homo sapiens, UniProt Q9NYD6 254-340)
# PAX4 [2] = target: T1, PAX4 (Homo sapiens, UniProt O43316 9-242, R200K)
# T1 sequence: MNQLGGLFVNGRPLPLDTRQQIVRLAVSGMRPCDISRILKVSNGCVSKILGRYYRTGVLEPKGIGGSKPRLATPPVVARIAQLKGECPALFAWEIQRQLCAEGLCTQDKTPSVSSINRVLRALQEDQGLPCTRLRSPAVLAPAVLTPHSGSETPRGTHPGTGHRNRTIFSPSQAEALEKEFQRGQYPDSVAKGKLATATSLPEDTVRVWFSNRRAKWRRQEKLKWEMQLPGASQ
# PAX4 [3] = target: T2, PAX4 (Homo sapiens, UniProt O43316 9-242)
# T2 sequence: T1 sequence with K192R
# PAX4 [4] = target: T3, PAX4 (Homo sapiens, UniProt O43316 9-242, R200Q)
# T3 sequence: T1 sequence with K192Q
# PAX4 [5] = target: T4, PAX4 (Homo sapiens, UniProt O43316 9-242, F177V)
# T4 sequence: T1 sequence with F169V, K192R
# HOXC10 [6] = target: HOXC10 (Homo sapiens, UniProt Q9NYD6 254-340, K271E)
# Chain of HOXC10 (Homo sapiens, UniProt Q9NYD6 254-340, K271E) (Q9NYD6 254-340 K271E): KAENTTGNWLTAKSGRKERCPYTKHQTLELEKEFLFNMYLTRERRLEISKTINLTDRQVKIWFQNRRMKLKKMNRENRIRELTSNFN
# PAX4 [7] = target: T5, PAX4 (Homo sapiens, UniProt O43316 9-242, F177Y)
# T5 sequence: T1 sequence with F169Y, K192R
# PAX4 [8] = target: T6, PAX4 (Homo sapiens, UniProt O43316 9-242, R227W)
# T6 sequence: T1 sequence with K192R, R219W
# CRX = CRX (Homo sapiens, UniProt O43186 26-111, R41L)
# Chain of CRX (O43186 26-111 R41L): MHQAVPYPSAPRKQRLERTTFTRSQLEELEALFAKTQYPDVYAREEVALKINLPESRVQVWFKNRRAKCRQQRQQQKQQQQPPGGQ
# PRRX1 [9] = target: PRRX1 (Homo sapiens, UniProt P54821 80-166, F113S)
# Chain of PRRX1 (Homo sapiens, UniProt P54821 80-166, F113S) (P54821 80-166 F113S): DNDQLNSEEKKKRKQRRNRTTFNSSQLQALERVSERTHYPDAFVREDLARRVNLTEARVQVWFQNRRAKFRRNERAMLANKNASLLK
# HOXD13 [10] = target: HOXD13 (Homo sapiens, UniProt P35453 263-343, T313R)
# Chain of HOXD13 (Homo sapiens, UniProt P35453 263-343, T313R) (P35453 263-343 T313R): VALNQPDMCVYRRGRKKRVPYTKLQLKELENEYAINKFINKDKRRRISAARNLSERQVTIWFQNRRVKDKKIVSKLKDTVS
# HOXD13 [11] = target: HOXD13 (Homo sapiens, UniProt P35453 263-343)
# Chain of HOXD13 (Homo sapiens, UniProt P35453 263-343) (P35453 263-343): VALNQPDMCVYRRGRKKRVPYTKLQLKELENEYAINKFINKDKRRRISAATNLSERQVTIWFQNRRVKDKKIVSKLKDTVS
# HOXD13 [12] = target: HOXD13 (Homo sapiens, UniProt P35453 263-343, T313A)
# Chain of HOXD13 (Homo sapiens, UniProt P35453 263-343, T313A) (P35453 263-343 T313A): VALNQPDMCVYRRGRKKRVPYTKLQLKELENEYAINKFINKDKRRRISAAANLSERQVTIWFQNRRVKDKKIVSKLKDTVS
# PRRX1 [13] = target: PRRX1 (Homo sapiens, UniProt P54821 80-166)
# Chain of PRRX1 (Homo sapiens, UniProt P54821 80-166) (P54821 80-166): as the sequence (P54821 80-166 F113S) above, with S34F counted along it
# HOXA2 [14] = target: HOXA2 (Homo sapiens, UniProt O43364 129-215, R185T)
# Chain of HOXA2 (Homo sapiens, UniProt O43364 129-215, R185T) (O43364 129-215 R185T): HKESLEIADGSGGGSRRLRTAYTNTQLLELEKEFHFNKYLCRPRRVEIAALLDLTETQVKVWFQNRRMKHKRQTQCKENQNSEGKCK
# HOXA2 [15] = target: HOXA2 (Homo sapiens, UniProt O43364 129-215, R185K)
# Chain of HOXA2 (Homo sapiens, UniProt O43364 129-215, R185K) (O43364 129-215 R185K): as the sequence (O43364 129-215 R185T) above, with T57K counted along it
# PROP1 [16] = target: PROP1 (Homo sapiens, UniProt O75360 56-141)
# Chain of PROP1 (Homo sapiens, UniProt O75360 56-141) (O75360 56-141): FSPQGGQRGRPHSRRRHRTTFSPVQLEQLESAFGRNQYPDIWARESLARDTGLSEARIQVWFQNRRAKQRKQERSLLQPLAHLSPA
# PROP1 [17] = target: PROP1 (Homo sapiens, UniProt O75360 56-141, R99H)
# Chain of PROP1 (Homo sapiens, UniProt O75360 56-141, R99H) (O75360 56-141 R99H): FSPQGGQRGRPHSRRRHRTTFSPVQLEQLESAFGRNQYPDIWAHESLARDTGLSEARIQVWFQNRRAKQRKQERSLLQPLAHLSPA
# PROP1 [18] = target: PROP1 (Homo sapiens, UniProt O75360 56-141, F88S)
# Chain of PROP1 (Homo sapiens, UniProt O75360 56-141, F88S) (O75360 56-141 F88S): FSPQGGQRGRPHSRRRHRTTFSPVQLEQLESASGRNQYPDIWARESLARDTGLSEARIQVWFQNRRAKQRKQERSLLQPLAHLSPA
# HOXA2 [19] = target: HOXA2 (Homo sapiens, UniProt O43364 129-215, Y150S)
# Chain of HOXA2 (Homo sapiens, UniProt O43364 129-215, Y150S) (O43364 129-215 Y150S): as the sequence (O43364 129-215 R185T) above, with Y22S, T57R counted along it
# HOXA2 [20] = target: HOXA2 (Homo sapiens, UniProt O43364 129-215)
# Chain of HOXA2 (Homo sapiens, UniProt O43364 129-215) (O43364 129-215): as the sequence (O43364 129-215 R185T) above, with T57R counted along it
# VAX1 [21] = target: VAX1 (Homo sapiens, UniProt Q5SQQ9 86-172)
# Chain of VAX1 (Homo sapiens, UniProt Q5SQQ9 86-172) (Q5SQQ9 86-172): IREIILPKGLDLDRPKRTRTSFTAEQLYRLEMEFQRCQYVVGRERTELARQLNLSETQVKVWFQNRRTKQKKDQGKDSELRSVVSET
# VAX1 [22] = target: VAX1 (Homo sapiens, UniProt Q5SQQ9 86-172, T142I)
# Chain of VAX1 (Homo sapiens, UniProt Q5SQQ9 86-172, T142I) (Q5SQQ9 86-172 T142I): as the sequence (Q5SQQ9 86-172) above, with T57I counted along it
# VAX1 [23] = target: VAX1 (Homo sapiens, UniProt Q5SQQ9 86-172, K157R)
# Chain of VAX1 (Homo sapiens, UniProt Q5SQQ9 86-172, K157R) (Q5SQQ9 86-172 K157R): as the sequence (Q5SQQ9 86-172) above, with K72R counted along it
# ALX4 [24] = target: ALX4 (Homo sapiens, UniProt Q9H161 200-286)
# Chain of ALX4 (Homo sapiens, UniProt Q9H161 200-286) (Q9H161 200-286): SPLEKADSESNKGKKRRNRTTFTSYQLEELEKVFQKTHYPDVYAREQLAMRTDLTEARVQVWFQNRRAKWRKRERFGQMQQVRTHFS
# ALX4 [25] = target: ALX4 (Homo sapiens, UniProt Q9H161 200-286, Q225E)
# Chain of ALX4 (Homo sapiens, UniProt Q9H161 200-286, Q225E) (Q9H161 200-286 Q225E): as the sequence (Q9H161 200-286) above, with Q26E counted along it
# Chain of HOXC10 (Homo sapiens, UniProt Q9NYD6 254-340) (Q9NYD6 254-340): as the sequence (Q9NYD6 254-340 K271E) above, with E18K counted along it
sequence,measurement,setting,value
AGGGAGGC,binding signal,HOXC10 [1],"9.98 upbm affinity estimate (log intensity, higher = more binding, comparable within an allelic series)"
same,binding signal,PAX4 [2],"9.2 upbm affinity estimate (log intensity, higher = more binding, comparable within an allelic series)"
same,binding signal,PAX4 [3],"9.2 upbm affinity estimate (log intensity, higher = more binding, comparable within an allelic series)"
same,binding signal,PAX4 [4],"9.17 upbm affinity estimate (log intensity, higher = more binding, comparable within an allelic series)"
same,binding signal,PAX4 [5],"9.02 upbm affinity estimate (log intensity, higher = more binding, comparable within an allelic series)"
same,binding signal,HOXC10 [6],"10 upbm affinity estimate (log intensity, higher = more binding, comparable within an allelic series)"
same,binding signal,PAX4 [7],"9.16 upbm affinity estimate (log intensity, higher = more binding, comparable within an allelic series)"
same,binding signal,PAX4 [8],"9.18 upbm affinity estimate (log intensity, higher = more binding, comparable within an allelic series)"
TAATACGA,binding signal,HOXC10 [1],"11 upbm affinity estimate (log intensity, higher = more binding, comparable within an allelic series)"
same,binding signal,PAX4 [2],"11.6 upbm affinity estimate (log intensity, higher = more binding, comparable within an allelic series)"
same,binding signal,PAX4 [8],"10.9 upbm affinity estimate (log intensity, higher = more binding, comparable within an allelic series)"
same,binding signal,CRX,"10.4 upbm affinity estimate (log intensity, higher = more binding, comparable within an allelic series)"
CTTTATGA,binding signal,HOXC10 [1],"12.2 upbm affinity estimate (log intensity, higher = more binding, comparable within an allelic series)"
same,binding signal,PRRX1 [9],"10 upbm affinity estimate (log intensity, higher = more binding, comparable within an allelic series)"
same,binding signal,HOXD13 [10],"10.5 upbm affinity estimate (log intensity, higher = more binding, comparable within an allelic series)"
same,binding signal,HOXD13 [11],"11.8 upbm affinity estimate (log intensity, higher = more binding, comparable within an allelic series)"
same,binding signal,HOXC10 [6],"11.6 upbm affinity estimate (log intensity, higher = more binding, comparable within an allelic series)"
same,binding signal,HOXD13 [12],"11.5 upbm affinity estimate (log intensity, higher = more binding, comparable within an allelic series)"
same,binding signal,PRRX1 [13],"11.2 upbm affinity estimate (log intensity, higher = more binding, comparable within an allelic series)"
CTGCCCCC,binding signal,HOXC10 [1],"9.96 upbm affinity estimate (log intensity, higher = more binding, comparable within an allelic series)"
same,binding signal,HOXA2 [14],"6.91 upbm affinity estimate (log intensity, higher = more binding, comparable within an allelic series)"
same,binding signal,HOXA2 [15],"9.95 upbm affinity estimate (log intensity, higher = more binding, comparable within an allelic series)"
same,binding signal,HOXC10 [6],"9.97 upbm affinity estimate (log intensity, higher = more binding, comparable within an allelic series)"
same,binding signal,PROP1 [16],"6.68 upbm affinity estimate (log intensity, higher = more binding, comparable within an allelic series)"
same,binding signal,PROP1 [17],"6.59 upbm affinity estimate (log intensity, higher = more binding, comparable within an allelic series)"
same,binding signal,PROP1 [18],"6.14 upbm affinity estimate (log intensity, higher = more binding, comparable within an allelic series)"
same,binding signal,HOXA2 [19],"10.3 upbm affinity estimate (log intensity, higher = more binding, comparable within an allelic series)"
same,binding signal,HOXA2 [20],"7.21 upbm affinity estimate (log intensity, higher = more binding, comparable within an allelic series)"
GGCACGCC,binding signal,HOXC10 [1],"10 upbm affinity estimate (log intensity, higher = more binding, comparable within an allelic series)"
same,binding signal,HOXA2 [14],"6.97 upbm affinity estimate (log intensity, higher = more binding, comparable within an allelic series)"
same,binding signal,HOXA2 [15],"10.1 upbm affinity estimate (log intensity, higher = more binding, comparable within an allelic series)"
same,binding signal,HOXC10 [6],"10 upbm affinity estimate (log intensity, higher = more binding, comparable within an allelic series)"
same,binding signal,VAX1 [21],"6.93 upbm affinity estimate (log intensity, higher = more binding, comparable within an allelic series)"
same,binding signal,VAX1 [22],"7.04 upbm affinity estimate (log intensity, higher = more binding, comparable within an allelic series)"
same,binding signal,HOXA2 [19],"10.3 upbm affinity estimate (log intensity, higher = more binding, comparable within an allelic series)"
same,binding signal,HOXA2 [20],"7.03 upbm affinity estimate (log intensity, higher = more binding, comparable within an allelic series)"
same,binding signal,VAX1 [23],"6.97 upbm affinity estimate (log intensity, higher = more binding, comparable within an allelic series)"
ATGCATAA,binding signal,HOXC10 [1],"11.2 upbm affinity estimate (log intensity, higher = more binding, comparable within an allelic series)"
same,binding signal,ALX4 [24],"10.3 upbm affinity estimate (log intensity, higher = more binding, comparable within an allelic series)"
same,binding signal,ALX4 [25],"9.57 upbm affinity estimate (log intensity, higher = more binding, comparable within an allelic series)"
same,binding signal,HOXC10 [6],"10.9 upbm affinity estimate (log intensity, higher = more binding, comparable within an allelic series)"
AGGGCGGA,binding signal,HOXC10 [1],"9.89 upbm affinity estimate (log intensity, higher = more binding, comparable within an allelic series)"
same,binding signal,HOXD13 [10],"9.35 upbm affinity estimate (log intensity, higher = more binding, comparable within an allelic series)"
same,binding signal,HOXD13 [11],"9.36 upbm affinity estimate (log intensity, higher = more binding, comparable within an allelic series)"
same,binding signal,HOXC10 [6],"9.9 upbm affinity estimate (log intensity, higher = more binding, comparable within an allelic series)"
same,binding signal,HOXD13 [12],"9.37 upbm affinity estimate (log intensity, higher = more binding, comparable within an allelic series)"
GAGCTGCC,binding signal,HOXC10 [1],"9.9 upbm affinity estimate (log intensity, higher = more binding, comparable within an allelic series)"
same,binding signal,HOXC10 [6],"9.88 upbm affinity estimate (log intensity, higher = more binding, comparable within an allelic series)"
ATAAAGAT,binding signal,HOXC10 [1],"11.6 upbm affinity estimate (log intensity, higher = more binding, comparable within an allelic series)"
same,binding signal,HOXC10 [6],"11.1 upbm affinity estimate (log intensity, higher = more binding, comparable within an allelic series)"
AAAGATAT,binding signal,HOXC10 [1],"10.9 upbm affinity estimate (log intensity, higher = more binding, comparable within an allelic series)"
same,binding signal,HOXD13 [11],"10.8 upbm affinity estimate (log intensity, higher = more binding, comparable within an allelic series)"
same,binding signal,HOXD13 [12],"10.9 upbm affinity estimate (log intensity, higher = more binding, comparable within an allelic series)"
